This is an account of results in PubChem BioAssay (Tox21).

Results filed as inconclusive are left out. A structure can be active in one record and inactive in another. Active and inactive are the calls of the source. Unless noted, calls come from the whole dose curve; as a rule, active = well fitted curve in the direction sought with a large enough effect in the repeat runs; inconclusive = weak or mixed curves; inactive = no such curve, though single readings can be large; an effect the other way counts as inactive or inconclusive.
% is set by controls: 0 for no effect and ±100 for the full control effect; potency is the fitted concentration of half-maximal effect.

Sequence of Peroxisome proliferator-activated receptor delta (Homo sapiens) (Q03181 whole entry, looked up): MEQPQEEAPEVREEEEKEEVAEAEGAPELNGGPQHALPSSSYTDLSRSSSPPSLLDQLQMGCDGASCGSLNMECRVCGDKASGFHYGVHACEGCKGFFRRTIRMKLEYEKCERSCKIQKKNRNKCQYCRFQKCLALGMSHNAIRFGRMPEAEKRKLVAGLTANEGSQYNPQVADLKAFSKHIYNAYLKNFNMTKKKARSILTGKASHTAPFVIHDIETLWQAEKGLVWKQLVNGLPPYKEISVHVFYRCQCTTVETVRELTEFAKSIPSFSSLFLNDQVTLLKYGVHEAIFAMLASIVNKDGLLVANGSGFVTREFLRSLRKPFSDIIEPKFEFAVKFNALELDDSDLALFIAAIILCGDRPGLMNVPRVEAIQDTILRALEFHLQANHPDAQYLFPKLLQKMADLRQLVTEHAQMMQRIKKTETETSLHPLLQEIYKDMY

System in one experiment: not listed separately
Kind of experiment: qHTS assay to identify small molecule antagonists of the peroxisome proliferator-activated receptor delta (PPARd) signaling pathway - cell viability counter screen (AID 743213). Note: nearly all actives have a fitted effect of over 50% in size. As to conditions: PPARd-bla HEK293H viability, CellTiter-Glo luminescence, 17 h; series mostly up to 62 µM; viability change, negative = cytotoxic: at the top concentration. The method in brief: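 PPARd-bla HEK293H cells (3000/well) got compound plus 300 nM L165041 agonist for 17 h at 37 C. Viability in the same wells came from CellTiter-Glo luminescence after 30 min at room temperature.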
Background: In qHTS, concentration-response curves come from the screen itself.
As for `Oc1cccc2cc3cccc(O)c3c(O)c12`, the “viability change, negative = cytotoxic” value was 15.7% [at 80.4 µM] (inactive).

For the molecule `CC1=NC(C)OC1C` (stereo unspecified), the “viability change, negative = cytotoxic” value was -19.4% (inactive).

Consider `CC(C)=CCOc1ccc(/C=C/C(=O)c2ccc(OCC=C(C)C)cc2OCC(=O)O)cc1`, for which the “viability change, negative = cytotoxic” value is -24% (inactive).

For `CSc1ccc(C(=O)c2[nH]c(=O)[nH]c2C)cc1`, the “viability change, negative = cytotoxic” value was -0.33% (inactive).

Turning to `O=[N+]([O-])c1cc(Cl)c(Cl)c(Cl)c1Cl`, the “viability change, negative = cytotoxic” value was 0.148% (inactive).

Consider `CCCCCCCCCCCCCCCS(=O)(=O)Oc1ccccc1`, for which the “viability change, negative = cytotoxic” value was 0.775% (inactive).

For `On1ccccc1=S`, the Potency is 0.685 µM (active).

Turning to `CO[Si](CCCNc1ccccc1)(OC)OC`, the “viability change, negative = cytotoxic” value is 9.98% (inactive).

In the case of `COC(=O)C1=C(C)NC(C)=C(C(=O)OCC(C)C)C1c1ccccc1[N+](=O)[O-]` (stereo unspecified), the Potency is 21.9 µM (active) and inactive.

On to `Cc1c(C)c2c(c(C)c1OC(=O)CCC(=O)O)CC[C@@](C)(CCC[C@H](C)CCC[C@H](C)CCCC(C)C)O2`, for which the “viability change, negative = cytotoxic” value is -13.3% [at 80.4 µM] (inactive).

As to `CCCCc1oc2ccc(NS(C)(=O)=O)cc2c1C(=O)c1ccc(OCCCN(CCCC)CCCC)cc1`, the Potency was 23.7 µM (active).

As for `Cc1nc(-c2ccc3c(c2)CCN(CCC2CCC(NC(=O)/C=C/c4ccc(F)cc4)CC2)CC3)no1` (stereo unspecified), the “viability change, negative = cytotoxic” value was -22.1% [at 28.9 µM] (inactive).

As for `Cc1cccc(CN2CCN(C(c3ccccc3)c3ccc(Cl)cc3)CC2)c1` (stereo unspecified), the “viability change, negative = cytotoxic” value was 3.15% (inactive).

For `O=C1Cc2cc(CCN3CCN(c4nsc5ccccc45)CC3)c(Cl)cc2N1`, the Potency was 26.6 µM (active).

As to `CCCCCCCCCCCCCCCC(=O)OC[C@H](O)[C@H]1OC(=O)C(O)=C1O`, the “viability change, negative = cytotoxic” value was -6.87% (inactive).

Take `CN(C)[C@@H]1C(=O)C(C(N)=O)=C(O)[C@@]2(O)C(=O)C3=C(O)c4c(O)ccc(Cl)c4[C@@H](O)[C@H]3C[C@@H]12`: the “viability change, negative = cytotoxic” value was 2.97% (inactive).

In the case of `CC(C)CCCCCCCCCCCCCCC(=O)O`, the “viability change, negative = cytotoxic” value is 9.04% (inactive).

In the case of `CNC(=O)c1ccccc1`, the “viability change, negative = cytotoxic” value was 5.74% (inactive).

For the molecule `O=C(O)c1ccc(Cl)c(Cl)c1`, the “viability change, negative = cytotoxic” value was 1.18% (inactive).

`Clc1ccc2n[nH]nc2c1`: the “viability change, negative = cytotoxic” value is 15.4% (inactive).

The target in the next experiment is Peroxisome proliferator-activated receptor delta (Homo sapiens) (UniProt Q03181). In words: qHTS assay to identify small molecule antagonists of the peroxisome proliferator-activated receptor delta (PPARd) signaling pathway (AID 743215; active = well fitted inhibition curve with a large enough effect in the signal ratio in the repeat runs, not every such curve was filed as active; the % refers to the signal ratio;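 note: cells stimulated with agonist L165041 at 300 nM final during compound exposure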). As to conditions: HEK293H PPARd-UAS-bla, beta-lactamase FRET ratio, antagonist, 17 h; series mostly up to 62 µM; ratio activity, negative = inhibition: at the top concentration. The method in brief:
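Fluorescence from cleaved LiveBLAzer B/G FRET substrate (2 h, room temperature) reports PPARd-driven beta-lactamase in HEK293H UAS-bla cells. Cells had been treated 17 h at 37 C with compound plus 300 nM final L165041.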
For the molecule `O=Cc1cc(O)ccc1Br`, the “ratio activity, negative = inhibition” value is 2.07% [at 80.4 µM] (inactive).

Consider `CCCCCCCCCCCCCCCC[N+](C)(C)CCN(Cc1ccc(OC)cc1)c1ncccn1`, for which the “ratio activity, negative = inhibition” value is -27.3% (inactive).

Take `CSc1ccc(C(=O)c2[nH]c(=O)[nH]c2C)cc1`: the “ratio activity, negative = inhibition” value is -0.774% (inactive).

Take `CCN(CCC#N)c1ccc(N=Nc2c(Cl)cc([N+](=O)[O-])cc2Cl)cc1`: the “ratio activity, negative = inhibition” value was 2.34% (inactive).

As for `CO[Si](CCCNc1ccccc1)(OC)OC`, the “ratio activity, negative = inhibition” value is 13.5% (inactive).

As for `Cc1c(C)c2c(c(C)c1OC(=O)CCC(=O)O)CC[C@@](C)(CCC[C@H](C)CCC[C@H](C)CCCC(C)C)O2`, the “ratio activity, negative = inhibition” value was -4.14% [at 80.4 µM] (inactive).

As for `Cc1cc(O)c2ccccc2c1O`, the Potency was 10.6 µM (active).

Turning to `Cc1cccc(CN2CCN(C(c3ccccc3)c3ccc(Cl)cc3)CC2)c1` (stereo unspecified), the “ratio activity, negative = inhibition” value was -0.24% (inactive).

On to `CCCCCCCCCCCCCC[P+](CCCC)(CCCC)CCCC` (tested in a mixture with another compound), for which the “ratio activity, negative = inhibition” value is -7.65% [at 80.4 µM] (inactive).

For `Cc1cccc(S(=O)(=O)O)c1C`, the “ratio activity, negative = inhibition” value was 16.5% (inactive).

Consider `CCCCCCCCCCCCCCCC(=O)OC[C@H](O)[C@H]1OC(=O)C(O)=C1O`, for which the “ratio activity, negative = inhibition” value was 5.65% (inactive).

With `CC(C)CCCCCCCCCCCCCCC(=O)O`, the “ratio activity, negative = inhibition” value is 0.0232% (inactive).

For `CNC(=O)c1ccccc1`, the “ratio activity, negative = inhibition” value is 1.05% (inactive).

In the case of `CCCCN1CCCC[C@H]1C(=O)Nc1c(C)cccc1C`, the “ratio activity, negative = inhibition” value is -15.8% (inactive).

Take `O=C(O)c1ccc(Cl)c(Cl)c1`: the “ratio activity, negative = inhibition” value is 5% (inactive).

With `O=C(O)c1cc(O)c2c(c1)C(=O)c1cccc(O)c1C2=O`, the “ratio activity, negative = inhibition” value is -3.51% [at 80.4 µM] (inactive).

Take `Clc1ccc2n[nH]nc2c1`: the “ratio activity, negative = inhibition” value is 12.1% (inactive).

Another experiment deals with Bile acid receptor (Homo sapiens) (UniProt Q96RI1). In words: qHTS assay to identify small molecule antagonists of the farnesoid-X-receptor (FXR) signaling pathway (AID 743217; active = well fitted inhibition curve with a large enough effect in the signal ratio in the repeat runs, not every such curve was filed as active; the % refers to the signal ratio). To be noted: HEK293T FXR-UAS-bla, beta-lactamase ratio, CDCA-stimulated, 16 h; series mostly up to 62.6 µM; activity change, negative = inhibition: at the top concentration. The method in brief: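 FRET fluorescence after 2 h room-temperature LiveBLAzer loading gives the readout. Prior step: FXR-bla HEK 293T cells, seeded and incubated 5 h, received test compounds plus 50 uM final CDCA for 16 h at 37 °C.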
Sequence of Bile acid receptor (Homo sapiens) (Q96RI1 whole entry, looked up): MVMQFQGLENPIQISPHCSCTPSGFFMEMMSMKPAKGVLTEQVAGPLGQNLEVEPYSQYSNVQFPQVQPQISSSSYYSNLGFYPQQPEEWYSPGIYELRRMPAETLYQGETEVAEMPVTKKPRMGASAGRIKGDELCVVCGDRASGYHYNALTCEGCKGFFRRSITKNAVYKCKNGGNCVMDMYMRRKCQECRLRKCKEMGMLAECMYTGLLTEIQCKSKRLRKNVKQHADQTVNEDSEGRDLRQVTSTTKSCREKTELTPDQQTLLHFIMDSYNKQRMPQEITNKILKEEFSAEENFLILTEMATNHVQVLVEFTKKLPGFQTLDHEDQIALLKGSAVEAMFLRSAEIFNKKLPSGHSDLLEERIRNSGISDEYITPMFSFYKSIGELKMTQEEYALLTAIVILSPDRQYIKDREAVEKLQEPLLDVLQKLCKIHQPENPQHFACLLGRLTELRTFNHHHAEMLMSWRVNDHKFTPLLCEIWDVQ
Regarding `CC(C)(C)CC(C)(C)c1ccc(OCCOCC[N+](C)(C)Cc2ccccc2)cc1`, the “activity change, negative = inhibition” value is -13.9% (inactive).

Turning to `Oc1cccc2cc3cccc(O)c3c(O)c12`, the “activity change, negative = inhibition” value is -6.37% [at 81.1 µM] (inactive).

On to `O=Cc1cc(O)ccc1Br`, for which the “activity change, negative = inhibition” value was -0.0582% [at 81.1 µM] (inactive).

On to `CO[Si](CCCNc1ccccc1)(OC)OC`, for which the “activity change, negative = inhibition” value is -3.21% (inactive).

Regarding `Cc1cc(O)c2ccccc2c1O`, the Potency is 16.8 µM (active).

Take `Cc1nc(-c2ccc3c(c2)CCN(CCC2CCC(NC(=O)/C=C/c4ccc(F)cc4)CC2)CC3)no1` (stereo unspecified): the “activity change, negative = inhibition” value was 6.24% [at 29.1 µM] (inactive).

Turning to `Cc1ccc(-n2nc(C(C)(C)C)cc2NC(=O)Nc2ccc(OCCN3CCOCC3)c3ccccc23)cc1`, the Potency was 16.8 µM (active).

With `CNC(=O)c1ccccc1`, the “activity change, negative = inhibition” value is 4.96% (inactive).

For `N/C(=N\N=C\c1ccc(Cl)cc1)N/N=C/c1ccc(Cl)cc1`, the “activity change, negative = inhibition” value was -1.31% (inactive).

System in the next experiment: not listed separately
Kind of experiment: qHTS assay to identify small molecule agonists of the farnesoid-X-receptor (FXR) signaling pathway - cell viability counter screen (AID 743218). Note: nearly all actives have a fitted effect of over 45% in size. To be noted: FXR-bla HEK293T viability, CellTiter-Glo luminescence, 16 h; series mostly up to 62.6 µM; viability change, negative = cytotoxic: at the top concentration. The method in brief:
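Readout: CellTiter-Glo luminescence, 30 min RT, multiplexed after the FXR-bla FRET reading. HEK 293T FXR-UAS-bla cells received compound 5 h post-plating and were incubated 16 h at 37 C.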
Turning to `CC(C)(C)CC(C)(C)c1ccc(OCCOCC[N+](C)(C)Cc2ccccc2)cc1`, the Potency was 48.9 µM (active).

Regarding `Oc1cccc2cc3cccc(O)c3c(O)c12`, the “viability change, negative = cytotoxic” value was -6.47% [at 81.1 µM] (inactive).

As to `CC1=NC(C)OC1C` (stereo unspecified), the “viability change, negative = cytotoxic” value is 12.6% (inactive).

As to `O=Cc1cc(O)ccc1Br`, the “viability change, negative = cytotoxic” value is 6.95% [at 81.1 µM] (inactive).

Regarding `CCCCCCCCCCCCCCCC[N+](C)(C)CCN(Cc1ccc(OC)cc1)c1ncccn1`, the Potency was 29.8 µM (active).

In the case of `CSc1ccc(C(=O)c2[nH]c(=O)[nH]c2C)cc1`, the “viability change, negative = cytotoxic” value was 0.354% (inactive).

For `O=[N+]([O-])c1cc(Cl)c(Cl)c(Cl)c1Cl`, the “viability change, negative = cytotoxic” value was 0.0678% (inactive).

For `Fc1ccc(C(c2ccc(F)cc2)N2CCN(C/C=C/c3ccccc3)CC2)cc1`, the “viability change, negative = cytotoxic” value is 4.26% (inactive).

Turning to `CCCCCCCCCCCCCCCS(=O)(=O)Oc1ccccc1`, the “viability change, negative = cytotoxic” value is -14.5% (inactive).

With `On1ccccc1=S`, the Potency was 0.385 µM (active).

Regarding `CO[Si](CCCNc1ccccc1)(OC)OC`, the “viability change, negative = cytotoxic” value was 15.9% (inactive).

Regarding `COC(=O)C1=C(C)NC(C)=C(C(=O)OCC(C)C)C1c1ccccc1[N+](=O)[O-]` (stereo unspecified), the “viability change, negative = cytotoxic” value is -19.4% (inactive).

Take `Cc1c(C)c2c(c(C)c1OC(=O)CCC(=O)O)CC[C@@](C)(CCC[C@H](C)CCC[C@H](C)CCCC(C)C)O2`: the “viability change, negative = cytotoxic” value was -4.45% [at 81.1 µM] (inactive).

Take `Cc1cc(O)c2ccccc2c1O`: the Potency is 13.3 µM (active).

`CCCCc1oc2ccc(NS(C)(=O)=O)cc2c1C(=O)c1ccc(OCCCN(CCCC)CCCC)cc1`: the Potency was 26.6 µM (active).

For `Cc1nc(-c2ccc3c(c2)CCN(CCC2CCC(NC(=O)/C=C/c4ccc(F)cc4)CC2)CC3)no1` (stereo unspecified), the “viability change, negative = cytotoxic” value is -4.01% [at 29.1 µM] (inactive).

As for `Cc1cccc(CN2CCN(C(c3ccccc3)c3ccc(Cl)cc3)CC2)c1` (stereo unspecified), the Potency was 29.8 µM (active).

Take `CCCCCCCCCCCCCC[P+](CCCC)(CCCC)CCCC` (tested in a mixture with another compound): the Potency is 17.5 µM (active).

As to `Cc1cccc(S(=O)(=O)O)c1C`, the “viability change, negative = cytotoxic” value was -4.46% (inactive).

Turning to `CCCCCCCCCCCCCCCC(=O)OC[C@H](O)[C@H]1OC(=O)C(O)=C1O`, the Potency is 38.9 µM (active).

With `CN(C)[C@@H]1C(=O)C(C(N)=O)=C(O)[C@@]2(O)C(=O)C3=C(O)c4c(O)ccc(Cl)c4[C@@H](O)[C@H]3C[C@@H]12`, the “viability change, negative = cytotoxic” value was 7.01% (inactive).

As for `CC(C)CCCCCCCCCCCCCCC(=O)O`, the “viability change, negative = cytotoxic” value is 0.823% (inactive).

Turning to `CNC(=O)c1ccccc1`, the “viability change, negative = cytotoxic” value is -22.4% (inactive).

`CCCCN1CCCC[C@H]1C(=O)Nc1c(C)cccc1C`: the “viability change, negative = cytotoxic” value was 14% (inactive).

For the molecule `CCc1cc(Cc2cc(CC)c(N)c(CC)c2)cc(CC)c1N`, the Potency was 43.6 µM (active).

Consider `O=C(O)c1ccc(Cl)c(Cl)c1`, for which the “viability change, negative = cytotoxic” value is -22.5% (inactive).

Consider `O=C(O)c1cc(O)c2c(c1)C(=O)c1cccc(O)c1C2=O`, for which the “viability change, negative = cytotoxic” value is -2.3% [at 81.1 µM] (inactive).

With `Clc1ccc2n[nH]nc2c1`, the “viability change, negative = cytotoxic” value was 22.2% (inactive).

`COc1ccc(-c2ccc3cc(C(=O)O)ccc3c2)cc1C12CC3CC(CC(C3)C1)C2`: the Potency was 7.5 µM (active).

On to `OCCCCCCCCCCCCBr`, for which the “viability change, negative = cytotoxic” value is -21.7% [at 81.1 µM] (inactive).
